In PubChem BioAssay AID1159580 (chemical genetic matrix, 2015):
The campaign covered roughly 5,500 compounds. About 2,000 (36%) were called active. About 18% were inconclusive and are not listed. Cut-off read from the data, not from the text of the source: active = normalized growth mostly below about 0.91 (no sharp cut-off); inconclusive = no clear call, values can overlap the other calls; inactive = mostly above about 0.92. The list shows a part of the results.

Assay: chemical genetic growth profiling, strain panel (AID 1159580);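 note: tested at 20 µM; growth read once vehicle control cultures reached saturation at 30 °C; 1 = growth at the plate median or of vehicle wells; lower values mean less growth of the strain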
Details: growth OD

Measured: normalized growth

Cc1c(C(N)=O)cc([N+](=O)[O-])cc1[N+](=O)[O-]
inactive: S. cerevisiae deletion strains, locus YJR066W, strain TOR1, stronger effect = lower value 0.991 | S. cerevisiae deletion strains, locus YKL009W, strain mrt4, stronger effect = lower value 0.972 | S. cerevisiae deletion strains, locus YKL068W, stronger effect = lower value 0.982 | S. cerevisiae deletion strains, locus YKL085W, strain MDH1 (second series), stronger effect = lower value 1.02 | S. cerevisiae deletion strains, locus YKL085W, strain MDH1, stronger effect = lower value 1.02 | S. cerevisiae deletion strains, locus YKL160W, strain elf1, stronger effect = lower value 0.988 | S. cerevisiae deletion strains, locus YKL190W, strain CNB1, stronger effect = lower value 0.996 | S. cerevisiae deletion strains, locus YKR001C, strain vps1, stronger effect = lower value 0.993 | S. cerevisiae deletion strains, locus YKR026C, strain gcn3, stronger effect = lower value 1.02 | S. cerevisiae deletion strains, locus YKR091W, strain srl3, stronger effect = lower value 1.02 | S. cerevisiae deletion strains, locus YLL001W, strain dnm1, stronger effect = lower value 1.02 | S. cerevisiae deletion strains, locus YLL026W, stronger effect = lower value 1.02 | S. cerevisiae deletion strains, locus YLL041C, strain sdh2, stronger effect = lower value 1.02 | S. cerevisiae deletion strains, locus YLR027C, strain aat2, stronger effect = lower value 1.01 | S. cerevisiae deletion strains, locus YLR039C, strain RIC1, stronger effect = lower value 0.988 | S. cerevisiae deletion strains, locus YLR058C, strain SHM2, stronger effect = lower value 0.99 | S. cerevisiae deletion strains, locus YLR102C, strain apc9, stronger effect = lower value 0.97 | S. cerevisiae deletion strains, locus YLR113W, strain HOG1, stronger effect = lower value 1.07 | S. cerevisiae deletion strains, locus YLR221C, strain rsa3, stronger effect = lower value 1.03 | S. cerevisiae deletion strains, locus YLR258W, strain gsy2, stronger effect = lower value 1.04 | S. cerevisiae deletion strains, locus YLR262C, strain YPT6 (second series), stronger effect = lower value 1.02 | S. cerevisiae deletion strains, locus YLR262C, strain YPT6, stronger effect = lower value 1.01 | S. cerevisiae deletion strains, locus YLR268W, strain sec22, stronger effect = lower value 0.979 | S. cerevisiae deletion strains, locus YLR320W, strain mms22, stronger effect = lower value 1.05 | S. cerevisiae deletion strains, locus YLR330W, strain CHS5, stronger effect = lower value 0.994 | S. cerevisiae deletion strains, locus YLR342W, strain FKS1 (second series), stronger effect = lower value 0.984 | S. cerevisiae deletion strains, locus YLR342W, strain FKS1, stronger effect = lower value 1.02 | S. cerevisiae deletion strains, locus YLR357W, strain rsc2, stronger effect = lower value 0.999 | S. cerevisiae deletion strains, locus YLR370C, strain arc18, stronger effect = lower value 1.04 | S. cerevisiae deletion strains, locus YLR371W, strain rom2, stronger effect = lower value 0.963 | S. cerevisiae deletion strains, locus YLR384C, strain iki3, stronger effect = lower value 1.03 | S. cerevisiae deletion strains, locus YLR418C, strain cdc73, stronger effect = lower value 0.972 | S. cerevisiae deletion strains, locus YML016C, strain PPZ1, stronger effect = lower value 0.989 | S. cerevisiae deletion strains, locus YML032C, strain rad52, stronger effect = lower value 0.978 | S. cerevisiae deletion strains, locus YML120C, strain ndi1, stronger effect = lower value 1.03 | S. cerevisiae deletion strains, locus YML124C, strain tub3, stronger effect = lower value 0.979 | S. cerevisiae deletion strains, locus YMR058W, strain fet3, stronger effect = lower value 1.01 | S. cerevisiae deletion strains, locus YMR078C, strain ctf18, stronger effect = lower value 0.976 | S. cerevisiae deletion strains, locus YMR125W, strain sto1, stronger effect = lower value 0.962 | S. cerevisiae deletion strains, locus YMR129W, stronger effect = lower value 1.02 | S. cerevisiae deletion strains, locus YMR205C, strain PFK2, stronger effect = lower value 1 | S. cerevisiae deletion strains, locus YMR223W, strain ubp8, stronger effect = lower value 0.98 | S. cerevisiae deletion strains, locus YMR231W, strain pep5, stronger effect = lower value 1.03 | S. cerevisiae deletion strains, locus YMR263W, strain SAP30, stronger effect = lower value 0.997 | S. cerevisiae deletion strains, locus YMR307W, strain GAS1, stronger effect = lower value 1.02 | S. cerevisiae deletion strains, locus YNL067W, strain RPL9B, stronger effect = lower value 1.01 | S. cerevisiae deletion strains, locus YNL071W, strain lat1, stronger effect = lower value 1.02 | S. cerevisiae deletion strains, locus YNL128W, strain TEP1, stronger effect = lower value 0.965 | S. cerevisiae deletion strains, locus YNL183C, strain NPR1, stronger effect = lower value 0.98 | S. cerevisiae deletion strains, locus YNL209W, strain ssb2, stronger effect = lower value 1.02 | S. cerevisiae deletion strains, locus YNL233W, strain BNI4, stronger effect = lower value 1.01 | S. cerevisiae deletion strains, locus YNL248C, strain rpa49, stronger effect = lower value 0.923 | S. cerevisiae deletion strains, locus YNL250W, strain rad50, stronger effect = lower value 0.985 | S. cerevisiae deletion strains, locus YNL271C, strain bni1, stronger effect = lower value 0.97 | S. cerevisiae deletion strains, locus YNL298W, strain CLA4, stronger effect = lower value 0.975 | S. cerevisiae deletion strains, locus YNL307C, strain MCK1, stronger effect = lower value 0.978 | S. cerevisiae deletion strains, locus YNL322C, strain KRE1 (second series), stronger effect = lower value 1.03 | S. cerevisiae deletion strains, locus YNL322C, strain KRE1, stronger effect = lower value 0.991 | S. cerevisiae deletion strains, locus YNR049C, strain mso1, stronger effect = lower value 1.02 | S. cerevisiae deletion strains, locus YNR052C, strain pop2, stronger effect = lower value 0.966 | S. cerevisiae deletion strains, locus YOL006C, strain TOP1, stronger effect = lower value 0.984 | S. cerevisiae deletion strains, locus YOL012C, strain htz1 0.838 | S. cerevisiae deletion strains, locus YOL147C, strain pex11, stronger effect = lower value 0.978 | S. cerevisiae deletion strains, locus YOR001W, strain rrp6, stronger effect = lower value 1.03 | S. cerevisiae deletion strains, locus YOR061W, strain CKA2, stronger effect = lower value 0.99 | S. cerevisiae deletion strains, locus YOR069W, strain VPS5, stronger effect = lower value 0.981 | S. cerevisiae deletion strains, locus YOR070C, strain gyp1, stronger effect = lower value 1.02 | S. cerevisiae deletion strains, locus YOR080W, strain dia2, stronger effect = lower value 1.03 | S. cerevisiae deletion strains, locus YOR083W, strain WHI5, stronger effect = lower value 0.985 | S. cerevisiae deletion strains, locus YOR106W, strain vam3, stronger effect = lower value 0.981 | S. cerevisiae deletion strains, locus YOR136W, strain idh2, stronger effect = lower value 0.976 | S. cerevisiae deletion strains, locus YOR144C, strain elg1, stronger effect = lower value 0.978 | S. cerevisiae deletion strains, locus YOR184W, strain ser1, stronger effect = lower value 0.986 | S. cerevisiae deletion strains, locus YOR231W, strain MKK1, stronger effect = lower value 1.05 | S. cerevisiae deletion strains, locus YOR265W, strain rbl2, stronger effect = lower value 1.01 | S. cerevisiae deletion strains, locus YOR270C, strain vph1, stronger effect = lower value 1.01 | S. cerevisiae deletion strains, locus YOR290C, strain snf2, stronger effect = lower value 1.03 | S. cerevisiae deletion strains, locus YOR316C, strain cot1, stronger effect = lower value 0.965 | S. cerevisiae deletion strains, locus YPL051W, strain arl3, stronger effect = lower value 1.01 | S. cerevisiae deletion strains, locus YPL078C, strain atp4, stronger effect = lower value 0.974 | S. cerevisiae deletion strains, locus YPL106C, strain sse1, stronger effect = lower value 1.06 | S. cerevisiae deletion strains, locus YPL240C, strain hsp82, stronger effect = lower value 1.02 | S. cerevisiae deletion strains, locus YPL241C, strain CIN2, stronger effect = lower value 0.991 | S. cerevisiae deletion strains, locus YPL256C, strain CLN2, stronger effect = lower value 1.05 | S. cerevisiae deletion strains, locus YPR119W, strain clb2, stronger effect = lower value 0.982 | S. cerevisiae deletion strains, locus YPR141C, strain kar3, stronger effect = lower value 0.974 | S. cerevisiae deletion strains, locus YPR163C, strain tif3, stronger effect = lower value 0.975 | S. cerevisiae deletion strains, locus YPR167C, strain met16, stronger effect = lower value 0.981 | S. cerevisiae deletion strains, strain wtn01, stronger effect = lower value 0.971 | S. cerevisiae strains, strain wild type, stronger effect = lower value 0.996
